Source: the supplement of paper PMC10127200
Where a name gives a salt, the structure may show the parent alone.

Legend:
Test in all cases: Euclidean distance of Cell Painting phenotypic profile (signed KS, 77 features) to DMSO centroid (dimensionless distance); 5 or 10 uM (library dependent); higher = stronger phenotypic change vs DMSO (phenoactivity)
Conditions in all cases: 48 h
786-O = test system: 786-O
Method in brief: (§1)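 Library compounds were applied at 10 or 5 uM, depending on the library, with 0.1% DMSO final, for 48 h to five cancer lines and a healthy fibroblast line. After staining, cells were imaged confocally at 20X across 9 fields per well, and Harmony extracted 77 features, each scored as a signed Kolmogorov-Smirnov statistic against vehicle wells on the same plate. Phenoactivity is the Euclidean distance between each profile and the median vehicle profile, with profiles first plate-position corrected, correlation-weighted and averaged over replicates at the top dose.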

A549 = test system: A549
Method in brief: as §1

DU145 = test system: DU145
Method in brief: as §1

FB = test system: FB
Method in brief: as §1

HEPG2 = test system: HEPG2
Method in brief: as §1

OVCAR4 = test system: OVCAR4
Method in brief: as §1

SMILES	Euclidean distance (786-O)	Euclidean distance (A549)	Euclidean distance (DU145)	Euclidean distance (FB)	Euclidean distance (HEPG2)	Euclidean distance (OVCAR4)
N#Cc1c(O)c2c(-c3ccc(-c4ccccc4O)cc3)csc2[nH]c1=O	1.12	1.26	0.976	0.818	0.746	1.78
O=C(/C=C\n1cnc(-c2cc(C(F)(F)F)cc(C(F)(F)F)c2)n1)N1CC(F)(F)C1	3.83	3.69	3.2	2.48	3.62	4
NC(=O)/N=N/C(N)=O [Azodicarbonamide]	1.07	0.533	1.15	0.879	1.28	1.14
Cc1cnc(C(=O)N[C@H]2CCCCC/C=C\[C@@H]3C[C@@]3(C(=O)NS(=O)(=O)C3CC3)NC(=O)[C@@H]3C[C@@H](Oc4nc5ccccc5c5ccccc45)CN3C2=O)cn1 [Paritaprevir (ABT-450)]	1.48	1.53	1.52	1.17	0.513	1.39
CNC(=O)c1nn(C)c2c1C(C)(C)Cc1cnc(Nc3ccc(N4CCN(C)CC4)cc3)nc1-2	2.4	3.03	2.9	3.36	2.65	2.9
Cc1nc(Nc2ccc(F)cc2)nc(N2CCc3ccccc3C2C)c1C (stereo unspecified) [Revaprazan Hydrochloride]	1.38	1.19	1.06	1.28	1.21	1.13
C[C@@H](O)[C@H]1C(=O)N2C(C(=O)O)=C(SCCNC=N)C[C@H]12 [Imipenem]	0.957	1.45	0.986	0.737	0.883	0.789
Oc1c(I)cc(Cl)c2cccnc12 [Clioquinol]	1.29	1.03	1.05	1.37	0.894	1.24
S=C(NCc1ccc2c(c1)OCO2)N1CCN(c2ncnc3c2oc2ccccc23)CC1 [Amuvatinib (MP-470)]	1.2	1.72	1.25	1.07	2.14	1.2
CN(C)Cc1c(C(=O)NCCOc2ccc(C(=O)NO)cc2)oc2ccccc12	2.9	4.31	3.96	3.8	4.14	3.47
C[C@H](Cc1cc2c(c(C(N)=O)c1)N(CCCO)CC2)NCCOc1ccccc1OCC(F)(F)F [Silodosin]	2.28	1.27	1.57	2.6	2.41	1.57
Oc1c(Cl)cc(Cl)c(Cl)c1Cc1c(O)c(Cl)cc(Cl)c1Cl [Hexachlorophene]	2.16	1.62	1.19	3.31	2.53	1.64
NCC[C@H](O)C(=O)N[C@@H]1C[C@H](N)[C@@H](O[C@H]2O[C@H](CN)[C@@H](O)[C@H](O)[C@H]2O)[C@H](O)[C@H]1O[C@H]1O[C@H](CO)[C@@H](O)[C@H](N)[C@H]1O [Amikacin disulfate]	1.64	0.597	0.666	0.868	0.695	0.989
CC1Oc2cc(cnc2N)-c2c(nn(C)c2C#N)CN(C)C(=O)c2ccc(F)cc21 (stereo unspecified)	0.876	1.02	1.34	1.55	2.11	1.26
C[C@H](N)[C@H](O)c1cccc(O)c1 [Metaraminol Bitartrate]	0.87	0.731	0.8	1.26	0.768	0.946
Cc1noc(NS(=O)(=O)c2ccc(N)cc2)c1C [Sulfisoxazole]	1.32	0.853	1.02	0.984	0.555	1.26
O=C(c1ccc(OCCCc2c[nH]cn2)cc1)C1CC1 [Ciproxifan]	1.15	1.15	1.03	0.829	0.908	1.15
C[N+]1(C)CCC(=C(c2ccccc2)c2ccccc2)CC1 [Diphemanil Methylsulfate]	1.08	0.915	1.02	0.946	0.465	1.83
NCCCCCNCC12CC3CC(CC(C3)C1)C2 [IEM 1754 dihydrobroMide]	0.936	0.504	0.662	0.973	2.44	0.664
CS(=O)(=O)c1ccc(-c2cnc(N)c(C(=O)Nc3ccccc3)n2)cc1	0.811	2.05	1.29	1.27	1.07	1.23
CCc1cc(Nc2nccc(-c3c(-c4ccc(OC)c(C(=O)Nc5c(F)cccc5F)c4)nc4ccccn34)n2)c(OC)cc1N1CCC(N2CCN(S(C)(=O)=O)CC2)CC1	1.24	1.6	1.12	0.954	1.11	1.26
O=C1NCCc2[nH]c(-c3ccncc3)cc21	3.08	0.97	1.24	3.06	2.81	3.15
CNC(CC(=O)O)C(=O)O [NMDA (N-Methyl-D-aspartic acid)]	0.691	1.26	0.677	0.867	0.901	0.706
CC1(C)O[C@@H]2C[C@H]3[C@@H]4CCC5=CC(=O)CC[C@]5(C)[C@@]4(F)[C@@H](O)C[C@]3(C)[C@]2(C(=O)CCl)O1 [Halcinonide]	1.46	2.25	2.18	2	0.493	1.78
CCn1cc(C(=O)O)c(=O)c2cc(F)c(N3CCN(C)CC3)cc21 [Pefloxacin Mesylate Dihydrate]	1.52	1.04	0.855	0.707	0.635	1.07
COc1cc(OC)c(C(=O)CCCN2CCCC2)c(OC)c1 [Buflomedil HCl]	1.46	1.05	0.962	1.04	0.715	1.18
